Our source for the growth inhibition values is PubChem BioAssay (NCI).

Assay [1] is described as follows: NCI Yeast Anticancer Drug Screen. Data for the rad50 strain (AID 155).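 Note: 0% = growth of vehicle-only cultures of the same strain.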 Particulars: S. cerevisiae rad50 strain growth inhibition; at 50.0 µM; active compounds read high. An outline of the steps:
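A DNA repair-deficient yeast mutant serves as the test organism; compound-induced growth inhibition is calculated against vehicle-treated cells.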

Assay [2] is described as follows: NCI Yeast Anticancer Drug Screen. Data for the mec2-1 strain (AID 157). The settings on record: S. cerevisiae mec2-1 strain, at 50.0 µM, active compounds read high. In outline:
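Each compound was tested on mec2-1 yeast, a strain altered in DNA damage repair or cell cycle control. Growth inhibition is reported relative to vehicle.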

A short description of assay [3]: NCI Yeast Anticancer Drug Screen. Data for the sgs1 mgt1 strain (AID 161).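 Note: 0% = growth of cultures given vehicle only.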 Particulars: S. cerevisiae sgs1 mgt1 strain, at 50.0 µM, active compounds read high. An outline of the steps:
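Inhibition of yeast growth, normalised to vehicle-treated controls, is reported for a strain bearing genetic alterations in DNA damage repair.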

Assay [4] in a line: NCI Yeast Anticancer Drug Screen. Data for the cln2 rad14 strain (AID 165).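 Note: 0% = growth equal to vehicle treated cultures.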 Particulars: S. cerevisiae cln2 rad14 strain, at 50.0 µM, active compounds read high. In outline: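 Test compounds were added to cln2 rad14 yeast cultures; inhibition of growth was then determined by comparison with vehicle treatment.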
A short description of assay [5]: NCI Yeast Anticancer Drug Screen. Data for the bub3 strain (AID 167). Particulars: S. cerevisiae bub3 mutant strain, at 50.0 µM, active compounds read high. In outline: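 Inhibition values come from growth of compound-treated mutant yeast normalised to vehicle-treated controls.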
Assay [6] in a line: NCI Yeast Anticancer Drug Screen. Data for the mlh1 rad18 strain (AID 175). The settings on record: S. cerevisiae mlh1 rad18 strain growth inhibition; at 50.0 µM; active compounds read high. An outline of the steps:
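Inhibition values reflect reduced growth of mutant yeast versus vehicle-treated controls following compound exposure; the mutations affect DNA damage repair.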

The panel holds about 79,000 compounds, 15% with a hit somewhere; the sample as a whole holds those more often. A number with no mark means an inactive call. The source made the active and inactive calls. Cut-off read from the data, not from the text of the source: active = growth inhibition above about 70%; inactive = the rest.

Turning to `Cc1[nH]c(=O)nc(N/N=C/c2ccc(O)cc2)c1C(=O)Nc1ccc(Cl)cc1`, the growth inhibition is -17.6% in assay [1]; -16% in assay [2]; -20.6% in assay [3]; -3.15% in assay [4]; -12.6% in assay [5]; -25.9% in assay [6].

Turning to `CCN(CC)c1ccc(N=Nc2ccc([N+](=O)[O-])cc2OC(=O)/C=C/c2ccccc2)c(OC(=O)/C=C/c2ccccc2)c1`, the growth inhibition in assay [1] is -17.6%; in assay [2] it was -47.9%; in assay [3] it was -12.9%; in assay [4], 5.6%; in assay [5], -32.5%; in assay [6], -22.8%.

On to `O=C(O)/C=C/SCc1ccccc1`, for which the growth inhibition in assay [1] was 10.2%; in assay [2] it was -13.2%; in assay [3] it was 0.8%; in assay [4], -4.3%; in assay [5] it was 1.4%; in assay [6], -3.05%.

On to `CCOC(=O)C1=C(O)C(=O)c2ccoc2C1=O`, for which the growth inhibition in assay [1] was -52.9%; in assay [2], -35.2%; in assay [3], -58%; in assay [4], -7.15%; in assay [5] it was -32.5%; in assay [6], -32%.

With `CC(C)(C)C1CCC2c3c([nH]c4ccccc34)C3C(=O)N(c4cc(Cl)ccc4Cl)C(=O)C3C2C1` (stereo not given), the growth inhibition in assay [1] was 18%; in assay [2] it was 0.75%; in assay [3], -4.05%; in assay [4], 5.4%; in assay [5], 6.3%; in assay [6], 0.9%.

In the case of `ClCCCCCCCCCCl`, the growth inhibition in assay [1] is 28.6%; in assay [2], -17.4%; in assay [3], -12.7%; in assay [4] it was -9%; in assay [5], -13.2%; in assay [6], 2.15%.

Regarding `Nc1c2ccccc2nc2c(C(=O)Nc3ccc(S(N)(=O)=O)cc3)cccc12`, the growth inhibition is 16.4% in assay [1]; -8.9% in assay [2]; -1.45% in assay [3]; 19% in assay [4]; -2.45% in assay [5]; 1.05% in assay [6].

On to `CN(CC(C)(C)C=O)C(=O)c1ccccc1`, for which the growth inhibition in assay [1] was 8.05%; in assay [2], -5.45%; in assay [3] it was -10%; in assay [4], -8.3%; in assay [5] it was -19.1%; in assay [6], -1%.

As to `O=C(O)c1c[nH]c2cc(OCc3ccccc3)ccc2c1=O`, the growth inhibition was -4.1% in assay [1]; -44.4% in assay [2]; -45.5% in assay [3]; -7.15% in assay [4]; -21.1% in assay [5]; 7.75% in assay [6].

`O=S(=O)(SSS(=O)(=O)c1ccc(Cl)c(Cl)c1)c1ccc(Cl)c(Cl)c1`: the growth inhibition in assay [1] is 7.8%; in assay [2], 4.05%; in assay [3], 5.85%; in assay [4] it was -3.45%; in assay [5], 3.65%; in assay [6] it was 11.7%.

In the case of `NC(=O)c1cc(Cl)ccc1O`, the growth inhibition is 14.5% in assay [1]; 12.5% in assay [2]; 18.4% in assay [3]; 3.1% in assay [4]; -4.05% in assay [5]; 11.6% in assay [6].

Take `Cc1ccc(S(=O)(=O)Oc2ccccc2NS(=O)(=O)c2ccccc2)cc1`: the growth inhibition in assay [1] was 68.2%; in assay [2] it was 53.2%; in assay [3], 76.5% (active); in assay [4], 52.1%; in assay [5], 13.5%; in assay [6], 48.1%.

As for `NCCCOC12CC3CC(CC(C3)C1)C2`, the growth inhibition in assay [1] was 6.1%; in assay [2], -4.05%; in assay [3] it was 38.8%; in assay [4], -50.4%; in assay [5], 7.6%; in assay [6], 15.8%.

On to `CC(NC(=O)C(N)CC(=O)O)NC(=O)C1CCC1` (stereo not given), for which the growth inhibition in assay [1] is -39.9%; in assay [2], -48.1%; in assay [3] it was -19.2%; in assay [4] it was 24.6%; in assay [5], 8.6%; in assay [6] it was -35.8%.

Take `CC(=O)Nc1ccc2c(c1)Cc1cccc(O)c1-2`: the growth inhibition is 0.65% in assay [1]; -7.15% in assay [2]; 15.9% in assay [3]; -29.9% in assay [4]; 1.75% in assay [5]; 10.1% in assay [6].

Regarding `CC(=O)c1sc(-c2nc(C)c(C(=O)/C=C\c3ccc(/C=C\C(=O)c4sc(-c5nc(C)c(C(C)=O)s5)nc4C)cc3)s2)nc1C`, the growth inhibition in assay [1] was -19.3%; in assay [2], -13.4%; in assay [3] it was -8.7%; in assay [4], -11.6%; in assay [5] it was 3.95%; in assay [6], -14.4%.

In the case of `COC1OC2COC(c3ccccc3)OC2C2C1N2C(=S)SC` (stereo not given), the growth inhibition in assay [1] was -4.05%; in assay [2] it was 1.7%; in assay [3] it was -2.7%; in assay [4] it was -17.6%; in assay [5], -0.75%; in assay [6], -0.55%.

As for `CC(=O)OC[C@H]1O[C@@H](O[C@H]2[C@H](OC(C)=O)C=CO[C@@H]2COC(C)=O)C(OC(C)=O)[C@H]2OC(C)(C)O[C@H]21` (stereo not given in full), the growth inhibition is -9% in assay [1]; -14.8% in assay [2]; -18.9% in assay [3]; 3.5% in assay [4]; 7.05% in assay [5]; 4.95% in assay [6].

Turning to `COc1ccc(C(=O)/C=C/c2ccc(OC)c(OC)c2OC)c(O)c1`, the growth inhibition was 17.6% in assay [1]; 1.4% in assay [2]; -8.55% in assay [3]; -18.5% in assay [4]; 16.6% in assay [5]; 14.7% in assay [6].

In the case of `O=C(O)CN(CC(=O)O)CC(=O)O`, the growth inhibition is -9.7% in assay [1]; -23.6% in assay [2]; -34.4% in assay [3]; -11.8% in assay [4]; -17.1% in assay [5]; 32.1% in assay [6].
